Set-up in all cases: scale not given: direction of the effect not stated beside the values
The target in assay [1] is Protein translocase subunit SecA (Escherichia coli (strain K12)) (UniProt P10408). Description: Assay to Identify E. coli SecA ATPase Inhibitors. Type of assay: functional. The note with it: 30 µM.
The target of assay [2] is T1, Ubiquitin-activating enzyme e1, putative (Leishmania donovani (strain BPK282A1)) (UniProt E9BSI1).
T1 sequence (whole entry): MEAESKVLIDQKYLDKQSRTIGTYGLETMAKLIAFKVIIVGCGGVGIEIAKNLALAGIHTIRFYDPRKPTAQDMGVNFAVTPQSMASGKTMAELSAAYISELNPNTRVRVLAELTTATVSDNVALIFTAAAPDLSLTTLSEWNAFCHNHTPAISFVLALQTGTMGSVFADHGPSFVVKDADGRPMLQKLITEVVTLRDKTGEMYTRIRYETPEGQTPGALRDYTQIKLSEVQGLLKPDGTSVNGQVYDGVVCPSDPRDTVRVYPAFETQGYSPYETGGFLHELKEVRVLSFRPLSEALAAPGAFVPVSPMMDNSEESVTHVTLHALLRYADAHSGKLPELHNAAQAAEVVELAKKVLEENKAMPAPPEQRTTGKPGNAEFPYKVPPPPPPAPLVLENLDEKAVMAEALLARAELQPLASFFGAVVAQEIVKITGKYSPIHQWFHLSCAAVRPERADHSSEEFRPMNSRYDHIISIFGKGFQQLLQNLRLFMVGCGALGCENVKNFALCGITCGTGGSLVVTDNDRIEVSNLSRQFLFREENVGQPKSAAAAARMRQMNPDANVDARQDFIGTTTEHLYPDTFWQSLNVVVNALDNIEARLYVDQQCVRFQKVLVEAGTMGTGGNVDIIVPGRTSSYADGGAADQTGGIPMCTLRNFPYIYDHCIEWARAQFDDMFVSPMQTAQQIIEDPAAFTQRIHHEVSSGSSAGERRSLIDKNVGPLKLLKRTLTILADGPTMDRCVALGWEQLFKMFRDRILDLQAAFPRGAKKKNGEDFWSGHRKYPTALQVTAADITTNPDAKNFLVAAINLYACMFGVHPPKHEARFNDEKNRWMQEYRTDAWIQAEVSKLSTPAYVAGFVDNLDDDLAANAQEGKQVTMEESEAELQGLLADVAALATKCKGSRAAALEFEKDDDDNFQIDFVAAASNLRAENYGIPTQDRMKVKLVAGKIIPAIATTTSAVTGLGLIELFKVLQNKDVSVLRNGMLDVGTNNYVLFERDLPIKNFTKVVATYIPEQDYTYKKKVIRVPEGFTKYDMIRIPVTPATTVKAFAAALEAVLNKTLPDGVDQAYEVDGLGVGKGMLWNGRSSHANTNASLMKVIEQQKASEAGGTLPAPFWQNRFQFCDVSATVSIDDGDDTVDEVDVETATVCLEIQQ
Description: Leishmania donovani Ubiquitin Activating Enzyme (LdE1). The note with it: 30 µM. Type of assay: functional.

Assay [3] has as its target AMP-activated protein kinase, AMPK (Homo sapiens) (UniProt P54646+O43741+P54619+Q9UGJ0+Q9Y478+Q13131+Q9UGI9). The experiment in a line: AMP-dependent Kinase enzyme assay. An in vitro enzyme assay that detects ADP turnover that is directly proportional to AMPK activity. This uses naive AMPK that is activated during the assay with MK-8722. Format: functional. The note with it: 30 µM.

The target in assay [4] is Sialic acid-binding Ig-like lectin 9 (Homo sapiens) (UniProt Q9Y336). Description: Hs-Siglec9 ALPHAscreen SOP 20170721. Conditions: 10 µM. On the technique in general: Bead proximity is the source of the signal in Alpha formats.
In assay [5] the test system is Trypanosoma cruzi. Description: Trypanosoma cruzi phosphomannomutase and mannose-1-phosphate guanylyltransferase assay. Type of assay: functional. Conditions: 10 µM.
Assay [6] addresses T2, Arginase-2, mitochondrial (Homo sapiens) (UniProt P78540).
T2 sequence (whole entry): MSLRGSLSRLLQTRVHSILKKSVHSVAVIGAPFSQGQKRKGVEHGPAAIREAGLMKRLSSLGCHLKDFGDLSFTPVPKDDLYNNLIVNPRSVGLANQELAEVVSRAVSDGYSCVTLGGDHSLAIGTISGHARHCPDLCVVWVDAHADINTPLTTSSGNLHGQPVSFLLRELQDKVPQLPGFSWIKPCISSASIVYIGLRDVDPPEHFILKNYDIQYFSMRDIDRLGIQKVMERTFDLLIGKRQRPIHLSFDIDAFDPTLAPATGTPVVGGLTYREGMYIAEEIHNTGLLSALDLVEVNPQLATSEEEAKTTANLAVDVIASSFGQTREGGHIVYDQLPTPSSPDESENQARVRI
The experiment in a line: in vitro enzyme assay to detect the production of urea directly proportional to the activity of Arginase II. Also: in the data most compounds retested in dose-response had high values. Format: functional. Conditions: 33.3 µM.

Assay [7] addresses T3, Proteasome subunit beta (Trypanosoma cruzi) (UniProt O96673).
T3 sequence (whole entry): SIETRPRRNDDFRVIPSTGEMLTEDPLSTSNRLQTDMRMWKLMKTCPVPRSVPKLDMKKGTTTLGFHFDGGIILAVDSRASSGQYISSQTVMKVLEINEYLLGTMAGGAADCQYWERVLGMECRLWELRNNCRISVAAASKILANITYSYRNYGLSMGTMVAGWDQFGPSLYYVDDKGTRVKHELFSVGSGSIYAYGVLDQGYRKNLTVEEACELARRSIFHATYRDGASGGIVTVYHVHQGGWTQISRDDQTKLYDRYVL
The experiment in a line: Trypanosoma cruzi proteasome chymotrypsin-like activity (TcProtChymo) assay. Also: in the data most compounds retested in dose-response had high values. Type of assay: functional. The note with it: 9.37 µM.

For assay [8], the species on record is Homo sapiens. The experiment in a line: To identify inhibition of the IFN signalling (Jak-Stat) pathway via expression of an eGFP reporter gene under the control of an IFN-stimulated response element (ISRE) containing MxA promoter. Format: functional. The note with it: 30 µM. A general note: A reporter such as luciferase makes a cellular process visible.
The target of assay [9] is T4, Tyrosyl-tRNA synthetase, putative (Trypanosoma cruzi (strain CL Brener)) (UniProt Q4DSP6).
T4 sequence (whole entry): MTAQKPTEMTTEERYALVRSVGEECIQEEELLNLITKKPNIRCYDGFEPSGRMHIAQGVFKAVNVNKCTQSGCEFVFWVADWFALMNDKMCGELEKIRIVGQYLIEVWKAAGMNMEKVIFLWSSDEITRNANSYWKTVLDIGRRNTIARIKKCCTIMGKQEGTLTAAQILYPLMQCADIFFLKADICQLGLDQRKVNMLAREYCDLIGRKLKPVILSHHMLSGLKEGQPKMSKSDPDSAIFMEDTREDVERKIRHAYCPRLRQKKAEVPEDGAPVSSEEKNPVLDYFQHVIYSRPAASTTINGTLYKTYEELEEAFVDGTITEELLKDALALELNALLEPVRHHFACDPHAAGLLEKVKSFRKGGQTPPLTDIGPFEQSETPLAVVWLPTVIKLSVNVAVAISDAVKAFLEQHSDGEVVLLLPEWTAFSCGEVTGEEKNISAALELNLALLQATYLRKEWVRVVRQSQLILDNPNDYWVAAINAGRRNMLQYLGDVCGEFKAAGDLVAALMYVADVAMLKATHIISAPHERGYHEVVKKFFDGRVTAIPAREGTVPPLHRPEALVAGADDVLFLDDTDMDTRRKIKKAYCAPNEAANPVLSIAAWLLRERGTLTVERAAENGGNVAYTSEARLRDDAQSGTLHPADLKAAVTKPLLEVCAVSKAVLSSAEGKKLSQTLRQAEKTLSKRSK
The experiment in a line: Trypanosoma cruzi tyrosyl tRNA synthetase (TcYRS) _High Tyrosine SOP. Also: in the data most compounds retested in dose-response had high values. The note with it: 30 µM. Format: functional.

The target in assay [10] is T4, Tyrosyl-tRNA synthetase, putative (Trypanosoma cruzi (strain CL Brener)). The experiment in a line: Trypanosoma cruzi tyrosyl tRNA synthetase (TcYRS) SOP. Format: functional. The note with it: 30 µM.
The target of assay [11] is Chromo domain-containing protein 1 (Saccharomyces cerevisiae (strain ATCC 204508 / S288c) (Baker's yeast)) (UniProt P32657). Description: ScCHD-1 Enzyme Inhibition Assay. Also: in the data most compounds retested in dose-response had high values. Type of assay: functional. Conditions: 30 µM.

For some of these results: Entries with a potency or affinity are not part of this list.

Sequence of Protein translocase subunit SecA (Escherichia coli (strain K12)) (P10408 whole entry): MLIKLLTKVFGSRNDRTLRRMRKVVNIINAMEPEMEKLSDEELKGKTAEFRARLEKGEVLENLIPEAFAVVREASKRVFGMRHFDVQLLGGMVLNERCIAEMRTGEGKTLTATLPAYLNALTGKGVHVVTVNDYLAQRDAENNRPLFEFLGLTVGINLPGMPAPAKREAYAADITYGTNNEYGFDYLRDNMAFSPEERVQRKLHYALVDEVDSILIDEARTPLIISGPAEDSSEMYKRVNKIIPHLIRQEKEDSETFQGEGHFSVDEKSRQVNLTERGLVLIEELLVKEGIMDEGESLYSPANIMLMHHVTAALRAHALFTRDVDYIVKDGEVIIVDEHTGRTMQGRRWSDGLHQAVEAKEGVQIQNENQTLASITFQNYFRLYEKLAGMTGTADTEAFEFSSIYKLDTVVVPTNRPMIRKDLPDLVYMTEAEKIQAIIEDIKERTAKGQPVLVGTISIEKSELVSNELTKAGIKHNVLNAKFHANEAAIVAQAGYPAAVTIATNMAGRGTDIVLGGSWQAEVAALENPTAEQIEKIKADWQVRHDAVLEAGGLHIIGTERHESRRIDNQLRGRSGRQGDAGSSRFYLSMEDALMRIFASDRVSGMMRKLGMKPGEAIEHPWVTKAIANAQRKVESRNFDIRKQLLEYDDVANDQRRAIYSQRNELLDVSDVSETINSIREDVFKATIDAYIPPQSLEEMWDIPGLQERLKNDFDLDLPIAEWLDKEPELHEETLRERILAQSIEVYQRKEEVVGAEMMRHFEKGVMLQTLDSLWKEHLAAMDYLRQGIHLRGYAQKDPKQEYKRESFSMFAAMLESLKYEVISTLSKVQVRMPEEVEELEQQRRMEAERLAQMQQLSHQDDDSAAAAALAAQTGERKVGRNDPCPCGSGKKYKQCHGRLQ
Sequence of Sialic acid-binding Ig-like lectin 9 (Homo sapiens) (Q9Y336 whole entry): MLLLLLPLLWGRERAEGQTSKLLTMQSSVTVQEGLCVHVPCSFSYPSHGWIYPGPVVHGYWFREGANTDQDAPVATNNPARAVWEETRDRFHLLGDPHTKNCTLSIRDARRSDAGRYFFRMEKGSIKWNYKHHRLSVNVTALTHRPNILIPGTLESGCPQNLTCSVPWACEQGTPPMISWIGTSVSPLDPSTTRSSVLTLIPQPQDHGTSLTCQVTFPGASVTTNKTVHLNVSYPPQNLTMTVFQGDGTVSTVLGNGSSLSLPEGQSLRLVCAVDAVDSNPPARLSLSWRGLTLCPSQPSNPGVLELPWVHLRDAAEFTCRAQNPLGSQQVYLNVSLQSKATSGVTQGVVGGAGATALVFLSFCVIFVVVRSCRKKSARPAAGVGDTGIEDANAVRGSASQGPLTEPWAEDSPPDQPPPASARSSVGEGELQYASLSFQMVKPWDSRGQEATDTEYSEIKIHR
Sequence of Chromo domain-containing protein 1 (Saccharomyces cerevisiae (strain ATCC 204508 / S288c) (Baker's yeast)) (P32657 whole entry, the tested form may be a part): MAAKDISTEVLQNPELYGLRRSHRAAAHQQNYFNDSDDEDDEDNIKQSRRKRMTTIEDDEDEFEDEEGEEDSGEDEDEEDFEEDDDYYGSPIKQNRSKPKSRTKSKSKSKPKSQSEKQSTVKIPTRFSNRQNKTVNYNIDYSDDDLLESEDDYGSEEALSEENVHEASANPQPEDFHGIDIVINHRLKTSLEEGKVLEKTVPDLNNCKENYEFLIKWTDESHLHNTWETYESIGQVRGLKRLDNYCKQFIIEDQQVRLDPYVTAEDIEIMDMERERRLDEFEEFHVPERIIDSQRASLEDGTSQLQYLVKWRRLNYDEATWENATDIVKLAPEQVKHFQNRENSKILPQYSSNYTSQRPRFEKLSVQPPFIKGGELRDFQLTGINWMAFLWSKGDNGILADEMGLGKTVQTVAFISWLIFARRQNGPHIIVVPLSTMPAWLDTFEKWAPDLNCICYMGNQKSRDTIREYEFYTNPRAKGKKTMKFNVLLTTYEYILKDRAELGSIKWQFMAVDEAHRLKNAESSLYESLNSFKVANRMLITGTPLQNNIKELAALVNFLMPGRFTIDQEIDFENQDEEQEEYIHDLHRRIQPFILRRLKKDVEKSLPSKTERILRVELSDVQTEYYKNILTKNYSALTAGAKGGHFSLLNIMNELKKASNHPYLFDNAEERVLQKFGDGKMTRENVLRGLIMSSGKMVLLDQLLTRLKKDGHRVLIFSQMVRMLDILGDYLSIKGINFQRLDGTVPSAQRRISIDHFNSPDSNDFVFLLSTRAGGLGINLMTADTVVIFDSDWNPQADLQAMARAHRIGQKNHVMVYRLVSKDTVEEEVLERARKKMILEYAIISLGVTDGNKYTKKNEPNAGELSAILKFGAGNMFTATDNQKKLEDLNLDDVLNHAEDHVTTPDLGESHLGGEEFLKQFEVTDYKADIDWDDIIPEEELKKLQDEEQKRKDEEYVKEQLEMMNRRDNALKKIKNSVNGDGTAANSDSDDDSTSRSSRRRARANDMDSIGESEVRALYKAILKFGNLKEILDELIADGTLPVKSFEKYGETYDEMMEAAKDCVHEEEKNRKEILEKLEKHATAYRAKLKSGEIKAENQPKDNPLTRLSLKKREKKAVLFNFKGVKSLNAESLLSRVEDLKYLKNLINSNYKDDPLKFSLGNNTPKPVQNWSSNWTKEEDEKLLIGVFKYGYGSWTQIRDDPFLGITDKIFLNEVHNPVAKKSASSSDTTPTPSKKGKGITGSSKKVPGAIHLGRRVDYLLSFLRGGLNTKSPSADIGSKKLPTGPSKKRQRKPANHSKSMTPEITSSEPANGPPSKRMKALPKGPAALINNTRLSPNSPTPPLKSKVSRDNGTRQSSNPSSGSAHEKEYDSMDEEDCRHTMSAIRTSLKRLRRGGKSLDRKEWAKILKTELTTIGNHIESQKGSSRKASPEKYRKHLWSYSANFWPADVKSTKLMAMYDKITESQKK

Turning to `Cc1ncsc1CCC(=O)NCc1cc2n(n1)CCN(C(=O)N(C)C)C2`, the Percent Effect in [1] is -0.664%; in assay [2], 1.39%; in [3], -1.68%; in assay [4] it was -4.18%; in assay [5] it was -4.96%; in [6], 3.97%. The Percent Effect was 15.3% in assay [7]; 6.29% in assay [8]; 3.16% in assay [9]; 2.56% in assay [10]; -1.68% in assay [11].
Take `Cn1cc(N2CCCC(NCc3cccc4c3OCCCO4)C2)cn1` (stereo unspecified): the Percent Effect is -4.17% in [1]; 16.2% in assay [2]; -10% in [3]; 1.61% in assay [4]; 0.472% in assay [5]; -4.01% in [6]. In addition, the Percent Effect in assay [7] is 0.721%; in [8], 3.65%; in [9] it was 7.39%; in assay [10] it was 23.5%; in assay [11], -7.98%.
For `O=C1N(c2cccc(Cl)c2)Cc2nc(=O)n(Cc3cccc(F)c3)n21`, the Percent Effect in assay [1] was -2.59%; in [2] it was -1.33%; in [3] it was 3.81%; in assay [4], 5.37%; in assay [5], -4.71%; in [6] it was -10.4%. In addition, the Percent Effect was 6.1% in assay [7]; 7.11% in assay [8]; -1.06% in assay [9]; 2.56% in assay [10]; -8.79% in assay [11].
For `c1ccc(NCc2cn3c(n2)CN(Cc2cccnc2)CC3)nc1`, the Percent Effect was -5.07% in assay [1]; 13.5% in assay [2]; 2.94% in assay [3]; -3.31% in assay [4]; -2.83% in assay [5]; 4.78% in assay [6]. In addition, the Percent Effect is 23.6% in assay [7]; 4.12% in assay [8]; -1.08% in assay [9]; 10.3% in assay [10]; 0.00712% in assay [11].
For the compound `COC(=O)N1CCc2ccc(NC(=O)c3cn(C)nn3)cc2C1`, the Percent Effect in assay [1] was -6.1%; in [2], 10.4%; in assay [3] it was 2.87%; in assay [4] it was 5.76%; in [5], 2.07%; in [6], -49.7%. The Percent Effect in assay [7] came out at 9.92%; in assay [8] it was 12.5%; in [9], 5.29%; in [10], 8.97%; in assay [11], 90.7%.
Turning to `Cc1ccc(Cl)cc1C(=O)N1CCC2(CC1)c1ccccc1[C@@H](N)[C@@H]2O`, the Percent Effect in assay [1] is -6.01%; in assay [2] it was 5.41%; in assay [3], -7.41%; in assay [4] it was 40.2%; in assay [5], 9.85%; in assay [6], -2.38%. Also, the Percent Effect worked out at 19% in assay [7]; 2.23% in assay [8]; 6.88% in assay [9]; 12.2% in assay [10]; 10.1% in [11].
`Cc1nn(C)c(Cl)c1C1CCCN1C(=O)c1nccnc1N` (stereo unspecified): the Percent Effect in assay [1] is -2.73%; in assay [2] it was 16.2%; in assay [3], -10.8%; in [4], -6.66%; in assay [5], -3.3%; in [6] it was 0.802%. Further, the Percent Effect in [7] was 12.4%; in [8], 1.8%; in assay [9] it was 7.39%; in [10], 18.5%; in [11] it was -6.71%.
For `Cc1ccn(-c2ccccc2NCc2ncc[nH]2)n1`, the Percent Effect in [1] is -7.12%; in [2], 8.22%; in [3] it was -9.03%; in [4], -1.61%; in [5], 0.783%; in assay [6] it was 3.18%. Further, the Percent Effect in [7] is 9.41%; in assay [8] it was -4.65%; in assay [9], 4.3%; in [10] it was 10%; in [11] it was -3.33%.
With `CCCOCC(=O)NC1CCc2nc(C)cn2C1` (stereo unspecified), the Percent Effect in assay [1] was -4.43%; in [2], 5.26%; in assay [3], 8.68%; in assay [4] it was 1.69%; in assay [5], -2.04%; in [6], -9.47%. For the same compound, the Percent Effect in assay [7] was 17.2%; in [8], 0.806%; in assay [9] it was 7.45%; in [10], 13%; in assay [11], -0.543%.
For the compound `CN(C)S(=O)(=O)N1CCC2(CCCN(Cc3ccc(F)cc3)C2=O)C1` (stereo unspecified), the Percent Effect in [1] was -4.94%; in assay [2] it was 8.22%; in [3], -3.06%; in assay [4], 5.14%; in [5], 5.16%; in assay [6], 2.4%. The Percent Effect in [7] is 5.22%; in assay [8] it was 4%; in [9] it was 5.21%; in assay [10] it was -1.24%; in assay [11], -6.71%.
For `O=C(C1CC1)N1CCCC1C1CCN(Cc2ccccc2)CC1` (stereo unspecified), the Percent Effect in [1] was -2.89%; in assay [2] it was 2.63%; in assay [3], 6.02%; in assay [4], -2.3%; in [5] it was 0.682%; in assay [6] it was -4.73%. In addition, the Percent Effect in assay [7] was 4.31%; in [8], -4.47%; in assay [9], 4.25%; in assay [10] it was 5.2%; in assay [11], -2.33%.
